From PubChem BioAssay
CXXC DNA block: qHTS Fluorescence Polarization Assay for Inhibitors of MLL CXXC domain - DNA interaction; Histone-lysine N-methyltransferase 2A (Homo sapiens), Q03164; AID 2662, 2010; Potency, µM (highest dose often 115 µM), actives largely listed as inhibitors; MLL-CXXC / FITC-HOXA9 DNA fluorescence polarization; actives 0.037% (n = 290,000); active = well fitted inhibition curve with a large enough effect in the polarisation, with a control signal flat, not every such curve was filed as active; inconclusive = small, poorly fitted or top-dose-only effect, or effect the other way, or a change in a side signal; inactive = no such curve, though single readings can be large or run the other way; the % refers to the polarisation
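Fluorescence polarization: 7 uM MLL-CXXC (stock) preincubated 5 min with compounds, then 50 nM fluorescein-HOX-A9 DNA (stock) added; 30 min ambient. Buffer 50 mM Tris-HCl pH 7.5, 50 mM NaCl, 1 mM DTT, 0.05% BSA.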
Menin-MLL FL inh: qHTS Assay for Inhibitors Targeting the Menin-MLL Interaction in MLL Related Leukemias: Competition With Fluorescein Labeled MLL-derived Peptide; AID 1766, 2009; 290,000 tested, under 10 active; Fluorescence polarization, fluorescein-MLL peptide displacement from menin; FP activity change, % at 61.4 µM; active = well fitted curve in the direction sought with a large enough effect in the polarisation, not every such curve was filed as active; inconclusive = small, poorly fitted or top-dose-only effect, or effect the other way, or a change in a side signal; inactive = no such curve, though single readings can be large or run the other way; the % refers to the polarisation
MBNL1-CUG inh: qHTS Assay for Inhibitors of MBNL1-poly(CUG) RNA binding; TR-FRET MBNL1-His/biotin-(CUG)12 binding, 665/545 ratio; Potency, µM (highest dose often 57.5 µM), actives largely listed as inhibitors; actives 0.036% (n = 280,000); AID 2675, 2010; active = well fitted inhibition curve with a large enough effect in the signal ratio, with a control signal flat, not every such curve was filed as active; inconclusive = small, poorly fitted or top-dose-only effect, or effect the other way, or a change in a side signal; inactive = no such curve, though single readings can be large or run the other way; the % refers to the signal ratio
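TR-FRET readout: Ex 340 nm, 665/545 nm emission ratio, normalized to buffer-only (basal) and MBNL1-(CUG)12 controls. Complex of MBNL1-His with Biotin-(CUG)12, compounds 92 nM–58 uM, incubated 60 min at room temperature.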
CBFb RUNX1 block: qHTS Assay for Compounds Blocking the Interaction Between CBF-beta and RUNX1 for the Treatment of Acute Myeloid Leukemia. AlphaScreen CBFb-His/RUNX1-biotin binding, biochemical. Potency, µM (highest dose often 59.8 µM), actives largely listed as inhibitors. 230,000 tested, under 10 active. AID 1477, 2009
Target sequence (Q01196 whole entry, looked up): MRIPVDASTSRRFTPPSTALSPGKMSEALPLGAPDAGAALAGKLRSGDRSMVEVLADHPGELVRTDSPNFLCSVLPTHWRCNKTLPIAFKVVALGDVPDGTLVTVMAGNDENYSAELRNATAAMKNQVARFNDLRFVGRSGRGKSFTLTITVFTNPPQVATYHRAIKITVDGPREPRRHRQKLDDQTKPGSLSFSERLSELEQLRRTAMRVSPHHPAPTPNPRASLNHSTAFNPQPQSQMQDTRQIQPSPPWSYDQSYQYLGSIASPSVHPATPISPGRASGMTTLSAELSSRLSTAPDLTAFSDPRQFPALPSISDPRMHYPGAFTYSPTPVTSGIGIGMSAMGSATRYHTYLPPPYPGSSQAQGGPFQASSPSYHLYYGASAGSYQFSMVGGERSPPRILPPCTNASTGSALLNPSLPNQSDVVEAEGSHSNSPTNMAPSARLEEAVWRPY
Target sequence (Q13951 whole entry, looked up): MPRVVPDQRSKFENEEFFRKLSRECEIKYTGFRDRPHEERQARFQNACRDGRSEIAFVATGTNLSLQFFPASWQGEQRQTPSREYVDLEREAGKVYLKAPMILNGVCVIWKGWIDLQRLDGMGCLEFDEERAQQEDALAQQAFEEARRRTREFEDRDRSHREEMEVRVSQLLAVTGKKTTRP
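Room-temperature protein-protein interaction test with 30 nM each of His-tagged CBF-beta and biotinylated RUNX1, 15 min with compound, then 90 min with nickel plus streptavidin beads. Signal read in AlphaScreen mode.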
Menin-MLL TR inh: qHTS Assay for Inhibitors Targeting the Menin-MLL Interaction in MLL Related Leukemias: Competition With Texas Red Labeled MLL-derived Mutant Peptide. Menin + Texas Red MLL mutant peptide, fluorescence polarization. AID 1768, 2009. O00255. actives 0.23% (n = 270,000). Potency, µM (titrated, usually from 61.6 µM), actives largely listed as inhibitors; active = well fitted inhibition curve with a large enough effect in the polarisation, with a control signal flat, not every such curve was filed as active; inconclusive = small, poorly fitted or top-dose-only effect, or effect the other way, or a change in a side signal; inactive = no such curve, though single readings can be large or run the other way; the % refers to the polarisation
MLL CXXC Fl: qHTS Fluorescence Polarization (FP) Assay for Inhibitors of MLL CXXC domain - DNA interaction: Fluorescein FP. shares compounds with CXXC DNA block. AID 624160, 2012. MLL CXXC-DNA binding, fluorescein FP. Potency, µM (highest dose often 345 µM), most hits filed as inhibitors. actives 70% (n = 200); note: nearly all actives have a fitted effect of over 80% in size
MLL CXXC FP-TR: qHTS Fluorescence Polarization (FP) Assay for Inhibitors of MLL CXXC domain - DNA interaction: Texas Red FP; shares compounds with CXXC DNA block; actives 40% (n = 200); Potency, µM (top dose mostly 345 µM), hits mostly inhibitors; MLL CXXC-DNA binding, Texas Red fluorescence polarization; note: nearly all actives have a fitted effect of over 75% in size
MLL CXXC HTRF: qHTS Fluorescence Polarization (FP) Assay for Inhibitors of MLL CXXC domain - DNA interaction: HTRF Assay; shares compounds with CXXC DNA block; MLL CXXC-DNA binding, HTRF, biochemical; Potency, µM (highest dose often 172 µM), actives largely listed as inhibitors; actives 30% (n = 210); note: nearly all actives have a fitted effect of over 80% in size
Hits are given with their value; n = inactive; u = inconclusive; x = no result given. The entries come from a sample that favours hits as a whole. Unless noted, calls come from the whole dose curve; as a rule, active = well fitted curve in the direction sought with a large enough effect; inconclusive = small, poorly fitted or top-dose-only effect, or another doubt; inactive = no such curve, though single readings can be large; an effect the other way counts as inactive or inconclusive.

SMILES	CXXC DNA block	Menin-MLL FL inh	MBNL1-CUG inh	CBFb RUNX1 block	Menin-MLL TR inh	MLL CXXC Fl	MLL CXXC FP-TR	MLL CXXC HTRF
CCOC(=O)/C=C(\C)Sc1cc(=O)oc2ccccc12	n	n	u	n	n	x	x	x
CNC(=O)c1cc(Nc2nnc(-c3ccc(C)c(S(N)(=O)=O)c3)c3ccccc23)ccc1OC	u	n	u	x	n	142µM	n	n
CCC1OC2(C)OC(=N)C1(C#N)C(C#N)(C#N)C2c1ccccc1 (centres undefined)	n	n	n	n	n	x	x	x
COc1ccc(/C=C2/SC(=S)NC2=O)cc1OCc1ccccc1	u	n	n	x	u	u	n	n
CN(C)C1(CNCC(O)c2ccccc2)CCCCC1 (centres undefined)	u	n	n	x	n	x	x	x
CCOC(=O)/C=C(\C)Sc1cc(O)c2ccccc2c1O	32µM	n	u	n	x	u	u	19µM
Cc1ccc(N2NC(=O)/C(=C/c3ccc(-c4ccc(Cl)c(C(=O)O)c4)o3)C2=O)cc1C	u	n	n	u	u	x	x	x
CC(C)c1ccc(C2CC(=O)c3cnc(NC(=O)c4ccco4)nc3C2)cc1 (centres undefined)	n	n	n	x	n	x	x	x
CCC12OC(=N)C(C#N)(C1C)C(C#N)(C#N)C(c1ccccc1)O2 (centres undefined)	20µM	n	x	n	n	13µM	22µM	n
CC[C@@]1(O)C(=O)OCc2c1cc1n(c2=O)Cc2cc3c(CN(C)C)c(O)ccc3nc2-1	45µM	u	x	n	n	32µM	n	n
O=C1NN(c2ccccc2)C(=O)/C1=C/c1ccc(-c2ccc(C(=O)O)cc2)o1	32µM	n	n	x	u	89µM	142µM	u
CC[C@@]1(O)C(=O)OCc2c1cc1n(c2=O)Cc2cc3c([N+](=O)[O-])cccc3nc2-1	n	n	x	x	n	x	x	x
O=C(O)c1ccc(COc2ccccc2C=C2C(=O)c3ccccc3C2=O)cc1	18µM	n	x	n	n	18µM	56µM	77µM
COC(=O)c1ccc(N2NC(=O)/C(=C/c3ccc(-c4ccc(Cl)c(C(=O)O)c4)o3)C2=O)cc1	u	n	n	u	u	x	x	x
CC1(C)CC(=O)C(C(C2=C(O)CC(C)(C)CC2=O)c2ccc(Br)s2)C(=O)C1 (centres undefined)	u	n	x	n	n	40µM	n	15µM
Cc1ccc(C2OC34CCCCCC3C(C#N)(C(=N)O4)C2(C#N)C#N)cc1 (centres undefined)	7.9µM	n	x	n	n	n	u	n
CC(=O)NC(CC(=O)N(C)Cc1c(F)cccc1Cl)c1ccccc1 (centres undefined)	n	n	n	n	n	x	x	x
O=c1c2c([nH]n1-c1ccccc1)CCCC2	n	n	n	n	u	x	x	x
O=c1[nH]n(-c2ccccc2)c(=O)c(Cl)c1Cl	n	n	n	n	13µM	x	x	x
C=CCOc1ccc(C2OC34CCCCC3C(C#N)(C#N)C2(C#N)C(=N)O4)cc1 (centres undefined)	n	u	u	n	n	x	x	x
CC1(C)CC(=O)C(C(C2=C(O)CC(C)(C)CC2=O)c2ccc([N+](=O)[O-])cc2)C(=O)C1 (centres undefined)	n	n	u	n	n	x	x	x
COc1ccc(OC)c(NC(=O)CC2SC(=NCc3ccccc3)NC2=O)c1 (centres undefined)	n	n	n	n	n	x	x	x
CC1=NN(c2ccc(Cl)c(C(=O)O)c2)C(=O)/C1=C\c1ccc(-c2ccc(C(=O)O)cc2)o1	u	n	n	n	u	28µM	n	n
CC1=NOC(=O)/C1=C\c1ccc(-c2ccc(Cl)c(C(=O)O)c2)o1	u	n	n	u	n	20µM	89µM	49µM
COc1ccc(C2Nc3ccccc3C(=O)N2Cc2ccccc2)cc1COc1ccccn1 (centres undefined)	n	n	n	n	n	x	x	x
SMILES	CXXC DNA block	Menin-MLL FL inh	MBNL1-CUG inh	CBFb RUNX1 block	Menin-MLL TR inh	MLL CXXC Fl	MLL CXXC FP-TR	MLL CXXC HTRF
CC1(C)CC(=O)C(C(C2=C(O)CC(C)(C)CC2=O)c2ccc(O)c([N+](=O)[O-])c2)=C(O)C1	28µM	n	n	n	n	18µM	63µM	7.7µM
O=C1/C(=N\S(=O)(=O)c2cccs2)C([n+]2ccc(CCCc3ccccc3)cc2)=C([O-])c2ccccc21	n	n	u	n	x	x	x	x
O=C1NN(c2ccccc2)C(=O)/C1=C\c1ccc2c(c1)OCO2	u	n	n	x	n	28µM	u	n
Cc1cc(-c2ccc(N=Nc3c(S(=O)(=O)O)cc4cc(S(=O)(=O)O)cc(N)c4c3O)c(C)c2)ccc1N=Nc1c(S(=O)(=O)O)cc2cc(S(=O)(=O)O)cc(N)c2c1O	25µM	u	x	x	u	5.6µM	7.1µM	1.5µM
O=C1/C(=N\S(=O)(=O)c2cccs2)C([n+]2cccc(Cc3ccccc3)c2)=C([O-])c2ccccc21	25µM	u	u	n	x	142µM	u	n
CC(=O)N(CN1C(=O)c2ccccc2C1=O)c1cccc(C)c1	n	n	n	n	n	x	x	x
COc1ccccc1NC(=S)N(Cc1ccco1)Cc1cc2cc(C)ccc2[nH]c1=O	n	n	x	n	n	x	x	x
CCCCOc1ccc(C2OC34CCCCC3C(C#N)(C#N)C2(C#N)C(=N)O4)cc1 (centres undefined)	n	u	u	n	x	x	x	x
CC1(C)OC(=O)C(=Cc2ccc(-c3ccc(Cl)c(C(=O)O)c3)o2)C(=O)O1	28µM	n	n	n	n	16µM	56µM	39µM
COc1cc(/C=C2/SC(=O)NC2=O)ccc1OCc1ccccc1	u	n	n	x	u	x	x	x
CCOc1ccc(C2OC34CCCCC3C(C#N)(C#N)C2(C#N)C(=N)O4)cc1OC (centres undefined)	25µM	u	u	n	x	18µM	36µM	n
